Our source for the growth values is PubChem BioAssay (NCI).

Compounds without any hit were thinned out: in the full panel of roughly 83,000, 20% have a hit.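 Results are percent growth after 48 hours of single-concentration exposure. 100 means growth as in untreated cells, lower positive values show inhibition; negative values down to -100 show cell death.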 Unmarked numbers belong to inactive results. Activity calls are given as the source filed them. The calls were made as follows: active = growth percent below 10; inactive = the rest.

Some test systems named below: SK-MEL-2 melanoma; EKVX NSCLC; SN12C renal; UO-31 renal; TK-10 renal; ACHN renal; CAKI-1 renal; A498 renal; CCRF-CEM leukemia; MOLT-4 leukemia; RPMI-8226 leukemia; OVCAR-8 ovarian; OVCAR-5 ovarian; OVCAR-4 ovarian; SK-OV-3 ovarian; IGROV1 ovarian; OVCAR-3 ovarian; HS 578T breast; NCI/ADR-RES ovarian; SR leukemia.
Holding throughout (experiment): NCI-60 one-dose screen, 48 h (100 = growth as untreated, 0 = no growth, -100 = all killed)
Holding throughout (details): 10 µM unless noted

On to `CS(=O)(=O)c1nnc(-c2ccccc2)s1`, for which the growth in the experiment on SK-MEL-2 melanoma is 112%; in the experiment with EKVX NSCLC, 109%; in the experiment on SN12C renal it was 105%; with UO-31 renal, -71.4% (active); in the experiment on TK-10 renal, 113%; in the experiment on ACHN renal it was 83.9%. Besides, the growth is 94.9% in the experiment with CAKI-1 renal; 91.4% in the experiment with A498 renal; 76.5% with CCRF-CEM leukemia; 88.1% with MOLT-4 leukemia; 99.5% in the experiment on RPMI-8226 leukemia; 97.4% with OVCAR-8 ovarian. The growth with OVCAR-5 ovarian was 99.3%; in the experiment with OVCAR-4 ovarian, 99.5%; with SK-OV-3 ovarian, 98.8%; in the experiment with IGROV1 ovarian, 103%; in the experiment on OVCAR-3 ovarian, 99.3%; with HS 578T breast it was 108%. Besides, the growth in the experiment with NCI/ADR-RES ovarian was 104%.

As for `C#CC#CC#CC#CC#CC#CC#CC#CCC1OC[C@H](COC(=O)O[C@@H](C(=O)O[C@H]2C[C@@]3(O)[C@@H](OC(=O)c4ccccc4)[C@@H]4[C@]5(OC(C)=O)CO[C@@H]5C[C@H](O)[C@@]4(C)C(=O)[C@H](OC(C)=O)C(=C2C)C3(C)C)[C@@H](NC(=O)c2ccccc2)c2ccccc2)O1` (stereo partly specified), the growth in the experiment with SK-MEL-2 melanoma is 36.2%; in the experiment with EKVX NSCLC, 60.2%; with SN12C renal, 31.2%; in the experiment on UO-31 renal, 95.1%; in the experiment with TK-10 renal, 84.9%; in the experiment with ACHN renal, 69.8%. For the same compound, the growth in the experiment on CAKI-1 renal is 59.5%; with A498 renal, -1.18% (active); in the experiment on CCRF-CEM leukemia, 15.1%; with MOLT-4 leukemia, 28.5%; with SR leukemia it was 24.6%; in the experiment on RPMI-8226 leukemia, 15.4%. The growth in the experiment with OVCAR-8 ovarian was 31.4%; in the experiment on OVCAR-5 ovarian it was 26%; with SK-OV-3 ovarian, 53.5%; with IGROV1 ovarian, 33.2%; with HS 578T breast it was 8.95% (active); with NCI/ADR-RES ovarian it was 106%.

For the compound `CCOC(=O)C1=C(C)/C(=C\c2[nH]c(C)c(C(=O)OCC)c2C)N=C1C`, the growth in the experiment with SK-MEL-2 melanoma was 85.6%; in the experiment with EKVX NSCLC, 94.2%; in the experiment with SN12C renal, 79.1%; in the experiment on UO-31 renal, 73.7%; with TK-10 renal, 108%; in the experiment on ACHN renal, 96.5%. Moreover, the growth is 85% in the experiment with CAKI-1 renal; 103% in the experiment with A498 renal; 4.69% (active) in the experiment on CCRF-CEM leukemia; 9.99% (active) in the experiment on MOLT-4 leukemia; 62.9% with RPMI-8226 leukemia; 61.5% with OVCAR-8 ovarian. The growth in the experiment on OVCAR-5 ovarian is 97.8%; in the experiment on OVCAR-4 ovarian it was 81.9%; with SK-OV-3 ovarian, 84.4%; with IGROV1 ovarian it was 97%; with OVCAR-3 ovarian it was 21.7%; in the experiment on HS 578T breast it was 103%. Further, the growth in the experiment with NCI/ADR-RES ovarian was 88.9%.

Consider `COc1ccccc1N(C(C)=O)C1=C(Cl)C(=O)c2ccccc2C1=O`, for which the growth with SK-MEL-2 melanoma is -38.2% (active); in the experiment with EKVX NSCLC, 10.1%; in the experiment with SN12C renal, 16%; with UO-31 renal, 11.4%; in the experiment with TK-10 renal, -6.2% (active); in the experiment on ACHN renal, -29.5% (active). Also, the growth in the experiment with CAKI-1 renal was 10.6%; with A498 renal, 36.2%; in the experiment on CCRF-CEM leukemia, -16.9% (active); in the experiment on MOLT-4 leukemia, 10.9%; in the experiment on RPMI-8226 leukemia it was -19.2% (active); in the experiment with OVCAR-8 ovarian, 19.1%. Further, the growth is 23.1% in the experiment on OVCAR-5 ovarian; 22.4% with OVCAR-4 ovarian; 17.6% in the experiment on SK-OV-3 ovarian; 13.8% in the experiment with IGROV1 ovarian; -23.3% (active) with OVCAR-3 ovarian; 42.7% in the experiment on HS 578T breast. Moreover, the growth with NCI/ADR-RES ovarian is 0.618% (active).

Consider `Cc1cc2c(cc1C)N(C(=O)CCl)CC(=O)N2`, for which the growth is 63.2% with SK-MEL-2 melanoma; 119% with EKVX NSCLC; 39.2% in the experiment on SN12C renal; 78.3% in the experiment on UO-31 renal; 44.5% in the experiment on TK-10 renal; -8.11% (active) with ACHN renal. Also, the growth in the experiment on CAKI-1 renal was 103%; in the experiment with A498 renal it was 82.9%; in the experiment on CCRF-CEM leukemia, -19.9% (active); in the experiment on MOLT-4 leukemia, 17.1%; in the experiment with RPMI-8226 leukemia it was 37.5%; with OVCAR-8 ovarian, 61.6%. Also, the growth was 96.8% with OVCAR-5 ovarian; 60.6% with OVCAR-4 ovarian; 68.9% in the experiment with SK-OV-3 ovarian; 43.1% in the experiment with IGROV1 ovarian; 6.17% (active) in the experiment on OVCAR-3 ovarian; 72.9% with HS 578T breast. Moreover, in the experiment on NCI/ADR-RES ovarian, the growth was 62.4%.

For `O=C1/C(=C/c2ccc(F)cc2)CN(C(=O)C(Cl)Cl)C/C1=C\c1ccc(F)cc1`, the growth in the experiment with SK-MEL-2 melanoma is -16% (active); in the experiment with EKVX NSCLC it was -17.9% (active); in the experiment on SN12C renal it was -72.5% (active); with UO-31 renal it was -83.4% (active); with TK-10 renal it was -59.8% (active); with ACHN renal, -98.3% (active). The growth in the experiment with CAKI-1 renal is -55.4% (active); with A498 renal, -84.3% (active); with CCRF-CEM leukemia, 2.43% (active); with MOLT-4 leukemia, -18.2% (active); in the experiment with SR leukemia, -18.4% (active); in the experiment with RPMI-8226 leukemia, -31.4% (active). In addition, the growth in the experiment on OVCAR-8 ovarian was -9.41% (active); in the experiment on OVCAR-5 ovarian it was -53.8% (active); in the experiment on SK-OV-3 ovarian it was 23.5%; in the experiment on IGROV1 ovarian, -50.3% (active); with OVCAR-3 ovarian, -95.1% (active); with HS 578T breast, 6.3% (active). In addition, in the experiment on NCI/ADR-RES ovarian, the growth was 5.22% (active).

Consider `Fc1ccc(Cn2cc(CSc3nc4ccccc4o3)nn2)cc1`, for which the growth in the experiment on SK-MEL-2 melanoma was 99.1%; in the experiment on EKVX NSCLC, 108%; with SN12C renal, 96.5%; with UO-31 renal, 83.6%; in the experiment on TK-10 renal, 95.7%; in the experiment on ACHN renal it was 102%. Besides, the growth in the experiment with CAKI-1 renal is 91.3%; in the experiment with A498 renal it was 98%; in the experiment with CCRF-CEM leukemia it was 100%; in the experiment with MOLT-4 leukemia, 92.7%; in the experiment on RPMI-8226 leukemia, 105%; with OVCAR-8 ovarian, 102%. Also, the growth with OVCAR-5 ovarian was 100%; with OVCAR-4 ovarian it was 98.9%; in the experiment on SK-OV-3 ovarian, 91.3%; with IGROV1 ovarian, 98.8%; with OVCAR-3 ovarian, 98.5%; in the experiment with HS 578T breast, 105%. Also, the growth in the experiment on NCI/ADR-RES ovarian was 109%.

For `Cc1ccc(-c2nc(-c3cn(C)c4ncccc34)cs2)cc1`, the growth with SK-MEL-2 melanoma is -14.6% [100 µM] (active); in the experiment with EKVX NSCLC it was -13.5% [100 µM] (active); in the experiment with SN12C renal it was -13.1% [100 µM] (active); in the experiment on UO-31 renal, 14.8% [100 µM]; in the experiment with TK-10 renal, -60% [100 µM] (active); in the experiment on ACHN renal it was 6.72% [100 µM] (active). For the same compound, the growth is -22.9% [100 µM] (active) with CAKI-1 renal; -3.41% [100 µM] (active) in the experiment with A498 renal; -4.89% [100 µM] (active) with CCRF-CEM leukemia; 3.67% [100 µM] (active) with SR leukemia; -7.33% [100 µM] (active) in the experiment with RPMI-8226 leukemia; -3.32% [100 µM] (active) in the experiment on OVCAR-8 ovarian. In addition, the growth in the experiment with OVCAR-5 ovarian is -5.34% [100 µM] (active); in the experiment with OVCAR-4 ovarian it was -21.5% [100 µM] (active); in the experiment with SK-OV-3 ovarian, -33.7% [100 µM] (active); with IGROV1 ovarian it was -0.0952% [100 µM] (active); in the experiment on OVCAR-3 ovarian, -28.5% [100 µM] (active); in the experiment with HS 578T breast, 13.7% [100 µM]. Also, the growth in the experiment with NCI/ADR-RES ovarian was -24.9% [100 µM] (active).
